This is an account of results in PubChem BioAssay (EPA / NIEHS).

Activity calls are given as the source filed them. The calls were made as follows: active = hit-call score of the fitted dose curve at least 0.9, where 1 is the maximum; inactive = score below 0.9.

The nature of this assay: CCTE_Simmons_MITO_max_resp_rate: CCTE's HepG2 Seahorse XF Respirometric Screening Assay at Maximal Respiratory State [uncoupled], Simmons Lab (AID 2284002). The note with it: actives raise or lower the signal. The method, then: CCTE_Simmons_MITO is cell-based, respirometric assay using HepG2 cells and a Seahorse XF Analyzer to measure oxygen consumption rates over four temporal phases spanning a total of 72 minutes: pre-injection (pre-treatment), basal (following test compound injection), maximal (following FCCP uncoupler injection), and inhibited (following rotenone/antimycin A injection)CCTE_Simmons_MITO_max_resp_rate is one of 4 assay components calculated from the CCTE_Simmons_MITO assay. It is designed to make measurements of maximal respiration using a form of respirometric reporter, as detected with […] signals by Seahorse XF96 technology. Data from the assay component CCTE_Simmons_MITO_max_resp_rate was analyzed at the endpoint, CCTE_Simmons_MITO_max_resp_rate_OCR, with bidirectional fitting relative to DMSO as the negative control and baseline of activity. Using a type of respirometric reporter, measures of maximal respiration for gain or loss-of-signal activity can be used to understand cellular oxygen consumption as it relates to cellular respiration. To generalize the intended target to other relatable targets, this assay endpoint is annotated to the mitochondria intended target family, where the subfamily is respiration.
Test chemicals were administered as a titrated series of 7 concentrations from 125 nM up to 100 uM [final] prior to kinetic endpoint detection at 6 minute intervals [3 min mix followed by 3 minutes measure] for 72 minutes. Three biological replicates of technical singles were run for every chemical concentration tested. Dimethylsulfoxide [DMSO] was used as the vehicle control. The electron transport chain inhibitor fenpyroximate was used as the positive control for decreased basal respiration and was administered as a titrated series of 6 concentrations from 250 nM up to 2.75 uM [final] with technical triplicates for the top concentration only. The uncoupler 2,4-dintirophenol was used as the positive control for increased basal respiration and was administered as a titrated series of 6 concentrations from 938 nM up to 40 uM [final] with technical triplicates for the top concentration only. A Seahorse XF Analzyer is required to measure the response.
What is called AC50 is the concentration giving half of the maximal activity seen. On to `CC(C)(C)c1cc(O)c(C(C)(C)C)cc1O`, for which the AC50 was 36.7 µM (active).
As for `Cc1c(C(=O)O)c(O)cc2c1C(=O)c1c(O)c([C@@H]3O[C@H](CO)[C@@H](O)[C@H](O)[C@H]3O)c(O)c(O)c1C2=O`, the call was inactive.
As for `Cc1cccc(Nc2cc(Cl)nc(SCC(=O)O)n2)c1C`, the molecule was called inactive.
Turning to `COc1ccc2c(c1)c(CC(=O)O)c(C)n2C(=O)c1ccc(Cl)cc1`, the result was inactive.
Still for that read-out and setting: as for `COc1ccc(S(=O)(=O)N2C(=O)[C@@](c3ccccc3OC)(N3C[C@H](O)C[C@H]3C(=O)N(C)C)c3cc(Cl)ccc32)c(OC)c1`, the entry is “inactive”.
Same read-out and setting: for `Cc1oc(-c2ccccc2)nc1CCOc1cccc2c1ccn2CCC(=O)O` the value was “inactive”.
Take `C=CCOC(=O)c1ccccc1C(=O)OCC=C`: the molecule was called inactive.
Same read-out and setting: as for `CN[C@H]1CC[C@@H](c2ccc(Cl)c(Cl)c2)c2ccc(S(N)(=O)=O)cc21`, the entry is “inactive”.
As for `CCCCC(CC)COC(=O)CC(C(=O)OCC(CC)CCCC)S(=O)(=O)O` (stereo not given), the AC50 is 85.2 µM (active).
`COc1cc(S(=O)(=O)O)c(C)cc1N=Nc1c(O)ccc2cc(S(=O)(=O)O)ccc12`: the result was inactive.
